Values joined by “and” are separate entries in the source; they are usually repeats but may differ in a detail not shown here. Equal values may be shown once. Out of some 240,000 compounds screened, about 1,300 (0.54%) were called active. About 1% were inconclusive and are not listed. The sample as a whole holds a higher share of actives than the screen did. Where a structure was tested more than once in an assay, its records may differ in their call. Values without a mark were called inactive. The call rests on the fitted dose curve; in most records, active means well fitted inhibition curve with a large enough effect; inconclusive means small, poorly fitted or top-dose-only effect; inactive means flat fitted curve, though single readings scatter.
Potency means the concentration at half of the fitted maximal effect.

Sequence of ATP-dependent DNA helicase Q1 (Homo sapiens) (P46063 whole entry, looked up): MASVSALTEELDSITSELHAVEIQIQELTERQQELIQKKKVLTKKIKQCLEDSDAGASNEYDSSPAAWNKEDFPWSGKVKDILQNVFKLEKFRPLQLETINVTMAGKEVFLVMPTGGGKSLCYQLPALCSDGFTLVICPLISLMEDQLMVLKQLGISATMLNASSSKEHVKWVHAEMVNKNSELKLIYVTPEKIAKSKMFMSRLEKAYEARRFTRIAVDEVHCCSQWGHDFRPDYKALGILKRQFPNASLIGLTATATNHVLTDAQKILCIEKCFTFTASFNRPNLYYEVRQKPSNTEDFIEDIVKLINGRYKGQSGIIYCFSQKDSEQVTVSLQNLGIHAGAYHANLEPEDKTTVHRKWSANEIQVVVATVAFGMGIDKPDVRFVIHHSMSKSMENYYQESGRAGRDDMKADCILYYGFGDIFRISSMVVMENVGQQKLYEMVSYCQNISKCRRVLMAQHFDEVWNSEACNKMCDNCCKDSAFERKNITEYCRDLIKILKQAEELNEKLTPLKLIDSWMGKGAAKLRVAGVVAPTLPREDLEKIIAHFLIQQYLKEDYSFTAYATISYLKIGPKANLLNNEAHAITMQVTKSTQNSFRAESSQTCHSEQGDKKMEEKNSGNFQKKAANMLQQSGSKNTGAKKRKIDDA

This assay concerns the target ATP-dependent DNA helicase Q1 (Homo sapiens) (UniProt P46063). The assay is described as follows: qHTS Assay for Inhibitors of RecQ-Like Dna Helicase 1 (RECQ1). Further: nearly all actives have a fitted effect of over 30% in size.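 On activity, negative = inhibition: plate controls were vehicle for no effect and no enzyme for full effect.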 Particulars: RECQ1 DNA unwinding, red fluorescence kinetic read; series mostly up to 57.3 µM; activity, negative = inhibition: at the top concentration. An excerpt: Survival of cells and the faithful propagation of the genome depend on elaborate mechanisms of detecting and repairing DNA damage. Treatment of advanced cancer relies on radiation therapy or chemotherapy, which kill cancer cells by causing extensive DNA damage. It is often found, that cancer cells develop resistance to therapy through enhanced activity of DNA repair functions; this has led to an increased interest in developing drugs that interfere with DNA repair, which could sensitize cancer cells to conventional therapy.
This validation qHTS assay pertains to human RECQ1, which is important in resolving abnormal DNA structures formed during replication or homologous recombination. Shutting down the expression of RECQ1 leads to chromosomal instability and higher radiation sensitivity in cultured cells.
The validation assay was a fluorescence quenching based kinetic qHTS for RECQ1 Helicase DNA unwinding. The activity was measured as ATP-dependent separation of a 20-bp DNA duplex extended by 30-nt single-stranded tails (forked duplex). The forked DNA substrate was tagged with rhodamine fluorophore (carboxytetramethyl rhodamine, TAMRA) and BHQ-2 (Black Hole Quencher 2) dark quencher. Strand separation results in an increase in the fluorescence of TAMRA (excitation 525 nm, emission 598 nm). This substrate construct operates in a red-shifted region where very few compound library members have been noted to fluoresce (PubChem AIDs 593 and 594). An additional feature of the assay is the inclusion of 2.5 ug/ml poly (dIdC), to reduce interference by compounds such as DNA intercalators, a major source of false inhibitors.
Opher Gileadi, Structural Genomics Consortium, University of Oxford
Screening Center PI: Austin, C.P.
Screening Center: NIH Chemical Genomics Center [NCGC]
Three uL of reaction buffer (25 mM Tris-HCl (pH 8.0), 5 mM NaCl, 2 mM MgCl2, 1mM DTT, 0.01% Tween- 20, and 2.5 ug/ml poly(dI-dC), including enzyme (50 nM RECQ1T1), were dispensed into a 1536-well Greiner black assay plate via solenoid-valve based nanoliter dispensers. Compounds (23 nl each in columns 5-48) and control (23 nl each in column 2 as dose-response) were transferred via a Kalypsys pintool equipped with a 1536-pin array. The plates were incubated for 15 min at room temperature, and then 1 ul of substrates (200 nM DNA and 2 mM ATP, final concentrations) was added to start the reaction. The plate was transferred into a ViewLux high-throughput CCD imager where the reaction progress was measured in a discontinuous kinetic mode (two reads spaced 2 hours apart, with intermediate room temperature incubation of the covered assay plate) by using standard red-fluorescence optics (excitation filter 525 nm, emission filter 598 nm). Enzyme-free and vehicle (DMSO) controls were included for signal normalization.
With `O=C1NC(=O)N(Cc2ccco2)C(=O)/C1=C\c1ccc(-c2ccc(F)cc2)o1`, the Potency is 25.1 µM (active).
`O=C1NC(=O)N(CCc2ccc(F)cc2)C(=O)/C1=C/C=C/c1ccccc1`: the “activity, negative = inhibition” value was -7.01%.
Consider `CC(C)CC(C)Nc1ccc(Nc2ccccc2)cc1` (stereo unspecified), for which the “activity, negative = inhibition” value was -4.48%.
For the molecule `N#CC(C#N)=Cc1cc(O)c(O)c([N+](=O)[O-])c1`, the Potency is 31.6 µM (active).
In the case of `CCN(CC)c1nc(C)cc(OP(=S)(OC)OC)n1`, the “activity, negative = inhibition” value was -4.04%.
`O=C(CN1CCCC1=O)NCCc1ccccc1`: the “activity, negative = inhibition” value is 3.98%.
For `CC(C)(C)c1ccc(CN2C(=O)CN=C(c3ccccc3)c3ccccc32)cc1`, the molecule was called inactive.
As to `O=C1CC(=O)N(Cc2ccccc2)C(=O)N1CCCCCCN1C(=O)CC(=O)N(Cc2ccccc2)C1=O`, the Potency is 7.94 µM (active).
For `CO[C@H]1[C@@H](O)[C@@H](C)O[C@H](O[C@H]2[C@H](Oc3cccc4c(O)c5c(=O)oc6ccc(C)c7c(=O)oc(c34)c5c67)O[C@H](C)[C@H](O)[C@@H]2O)[C@@H]1O`, the “activity, negative = inhibition” value is -27%.
For `COc1cccc(N2C(=O)NC(=O)/C(=C\c3ccc([N+](=O)[O-])s3)C2=O)c1`, the Potency was 22.4 µM (active).
With `Cc1c(C(=O)O)cccc1-n1c(C)cc(/C=C2\C(=O)NC(=O)N(c3ccc4c(c3)OCO4)C2=O)c1C`, the “activity, negative = inhibition” value was -6.31%.
On the same count and under the same terms, with `CCCCCCCCCCCCN=C(N)N` the figure was -3.44%; with `CCCN(C/C=C/I)C1CCc2ccc(O)cc2C1` (stereo unspecified), 16.7%.
On the same count and under the same terms, with `ClCCBr` the figure was -7.43%.
On to `CC(C)(Cc1c[nH]c2ccc(Cl)cc12)NCCOc1ccccc1OCC1CC1`, for which the Potency result was “inactive”.
As to `CC(=O)[O][Sn]([c]1ccccc1)([c]1ccccc1)[c]1ccccc1`, the “activity, negative = inhibition” value was -18.8%.
For the molecule `CN(C)C[C@H]1CCCC[C@]1(O)c1cccc(O)c1`, the “activity, negative = inhibition” value was -4.76%.
For `O=C(OCC1O[C@@H](OC(=O)c2cc(O)c(O)c(O)c2)[C@@H](OC(=O)c2cc(O)c(O)c(O)c2)[C@@H](OC(=O)c2cc(O)c(O)c(O)c2)[C@@H]1OC(=O)c1cc(O)c(O)c(O)c1)c1cc(O)c(O)c(O)c1` (stereo partly specified), the Potency is 0.112 µM (active).
In the case of `C=CCN1CCC2(C)c3cc(O)ccc3CC1[C@@H]2C` (stereo partly specified), the “activity, negative = inhibition” value is -14.3%.
Consider `CC(C)(C)C(O)(CCc1ccc(Cl)cc1)Cn1cncn1` (stereo unspecified), for which the “activity, negative = inhibition” value is -5.08%.
Still for that read-out and setting: the same measure for `O=C1CCc2cccc3c2N1CC3`: -9.06%.
On to `C[C@@H]1C[C@H]2CC[C@H](O2)[C@H](C)C(=O)O[C@@H](C)C[C@@H]2CC[C@@H](O2)[C@@H](C)C(=O)O[C@H](C)C[C@H]2CC[C@H](O2)[C@H](C)C(=O)O[C@@H](C)C[C@@H]2CC[C@@H](O2)[C@@H](C)C(=O)O1`, for which the “activity, negative = inhibition” value was -2.94%.
As to `Nc1ccc(-c2ccc(N)c(N)c2)cc1N`, the “activity, negative = inhibition” value is -4.18%.
Same read-out and setting: with `CC[C@]1(O)C(=O)OCc2c1cc1n(c2=O)Cc2cc3ccccc3nc2-1` the figure was -18.3%.
With `CC[N+](C)(CC)CCC[n+]1c(-c2ccccc2)c2cc(N)ccc2c2ccc(N)cc21`, the Potency is 11.2 µM (active) and 35.5 µM (active).
Turning to `C[C@H]1C/C=C/[C@@H]2[C@@H]3O[C@]3(C)[C@@H](C)[C@H]3[C@H](Cc4ccccc4)NC(=O)[C@]32OC(=O)O/C=C/[C@](C)(O)C1=O`, the “activity, negative = inhibition” value is 6.24%.
Same read-out and setting: the same measure for `CN(C)[C@@H]1C(=O)C(C(N)=O)=C(O)[C@@]2(O)C(=O)C3=C(O)c4c(O)cccc4[C@@](C)(O)C3CC12` (stereo partly specified): -0.266%.
Regarding `N#CCCCl`, the Potency result is “inactive”.
For `N#Cc1cc(Br)c(O)c(Br)c1`, the “activity, negative = inhibition” value was 15.8%.
As for `CCCCC#N`, the “activity, negative = inhibition” value is 11.1%.
Consider `CC(C)(c1ccc(OC[C@@H]2CO2)cc1)c1ccc(OC[C@H]2CO2)cc1`, for which the “activity, negative = inhibition” value was -8.34%.
Consider `CO[C@@H]1C[C@@H](C[C@H]2CC[C@H](C)[C@@H]([C@@H](C)C(=O)O)O2)O[C@]2(O[C@](C)([C@H]3CC[C@@](C)(C4OC([C@H]5O[C@@](O)(CO)[C@H](C)C[C@@H]5C)C[C@@H]4C)O3)C[C@H]2C)[C@@H]1C` (stereo partly specified), for which the result was inactive.
Consider `C[C@]12O[C@H](C[C@@]1(O)C(=O)O)n1c3ccccc3c3c4c(c5c6ccccc6n2c5c31)CNC4=O`, for which the “activity, negative = inhibition” value was -8.07%.
Take `CN[C@@H]1C[C@H]2O[C@@](C)([C@@H]1OC)n1c3ccccc3c3c4c(c5c6ccccc6n2c5c31)C(=O)NC4`: the Potency is 35.5 µM (active) and the outcome was “inactive [at 11.5 µM]”.
Regarding `COc1ccc2[nH]cc(CCNCc3ccc(Br)cc3)c2c1`, the “activity, negative = inhibition” value was -1.04%.

These data come from PubChem BioAssay AID2549 (National Center for Advancing Translational Sciences (NCATS), 2010).
